Source: PubChem BioAssay (Tox21)
Inconclusive results are not listed. Unmarked numbers belong to inactive results. Active and inactive are the calls of the source. Calls come from the whole dose curve.

test: p53 small molecule agonists, cell-based qHTS assay with human liver microsomes: qHTS cell viability counter screen (AID 1963579); conditions: p53RE-bla HCT-116 viability, ATP luminescence, 16 h, HLM; series mostly up to 66 µM; activity change, negative = cytotoxicity: at the top concentration; note: nearly all actives have a fitted effect of over 45% in size
Source text: National Center for Advancing Translational Sciences [NCATS]
Division of Preclinical Innovation [DPI]
U.S. Environmental Protection Agency [EPA]
National Institutes of Environmental Health Sciences [NIEHS]
National Toxicology Program [NTP]
U.S. Food and Drug Administration [FDA]
p53, a tumor suppressor protein, is activated following cellular insult, including DNA damage and other cellular stresses. The activation of p53 regulates cell fate by inducing DNA repair, cell cycle arrest, apoptosis, or cellular senescence. The activation of p53, therefore, is a good indicator of DNA damage and other cellular stresses. […] The activation of the reporter gene under culture conditions can be detected by fluorescence intensity. This cell line was used to screen the Tox21 10K compound library in the condition of presence of human liver microsomes and to identify agonists that activate the p53 signaling pathway after in vitro metabolic activation (Ooka et al., Archive of Toxicology 96:1975-1987, 2022).
Tox21 Assay Protocol Summary:
The p53RE-bla cells were dispensed at 4,000cells/3ul/well in 1536-well black-clear bottom plates. After the assay plates were incubated at 37 C, 5% CO2 incubator for 5 hours, 23 nL of compounds dissolved in DMSO, positive controls or DMSO only was transferred to the assay plate. Following compound addition, 3 uL of human liver microsomes (XenoTech, Kansas City, KS) at final concentration of 0.5 mg/mL and 1uL of B-Nicotinamide adenine dinucleotide 2'-phosphate (NADPH) at final concentration of 0.5 mg/mL were transferred to the assay plate. The plates were incubated at 37 C for 16 hours. 1 uL of LiveBLAzer detection mixture was added to each well and the plates were incubated at room temperature in the dark for 2 h. Fluorescence intensity at 460 and 530 nm emission and 405 nm excitation were measured by an Envision plate reader. For cell viability readout that measures cytotoxicity, 4 ul/well of CellTiter-Glo reagent was added into the assay plates using a Flying Reagent Dispenser. After 30 min incubation at room temperature, the luminescence intensity in the plates was measured using a ViewLux plate reader.
% is set by controls: 0 for no effect and ±100 for the full control effect; potency is the fitted concentration of half-maximal effect.

SMILES | activity change, negative = cytotoxicity | Potency
CSc1ccc(Oc2ccc(S(N)(=O)=O)cc2CN(C)C)cc1C | -13.8% | 
O=[N+]([O-])c1nccn1CO[C@@H](CO)[C@H](O)CO | -4.27% [at 30.3 µM] | 
C=C(C)C(=O)OCCOc1ccccc1 | -10.1% | 
O=C(CCCN1CCN(c2ccc(F)cc2)CC1)NC1c2ccccc2CSc2ccccc21 (stereo not given) | -13.4% [at 30.3 µM] | 
O=C(O)c1ccc(S(=O)(=O)O)cc1C(=O)O | 1.55% | 
Cc1cccc(C(=O)O)c1O | -3.08% [at 30.3 µM] | 
Fc1ccc(C(c2ccc(F)cc2)N2CCNCC2)cc1 | -6.73% [at 30.3 µM] | 
Cc1ccccn1 | 13.2% | 
CC[N+](CC)(CC)CCOc1ccc(/C=C/c2ccccc2)cc1 | 9.26% [at 30.3 µM] | 
C/C=C1\[C@H]2C=C(C)C[C@]1(N)c1ccc(=O)[nH]c1C2 | 4.71% [at 30.3 µM] | 
COC(C)(C)CC(C)=O | 19.8% | 
NCCc1ccn[nH]1 | -7.51% [at 30.3 µM] | 
CC(=O)Oc1ccc([N+](=O)[O-])cc1CCl | -11% | 
O=C(O)CCc1nc2ccccc2[nH]1 | -1.16% [at 30.3 µM] | 
CC(=O)[C@H]1[C@H](C#N)C[C@H]2[C@@H]3CC=C4C[C@@H](O)CC[C@]4(C)[C@H]3CC[C@@]21C | 4.42% [at 30.3 µM] | 
CN(C)C(C)(C)CO | -3.75% | 
c1ccc(B(c2ccccc2)c2ccccc2)cc1 | 0.15% | 
CCN(CC)CCCN(c1ccccc1)C1Cc2ccccc2C1 | 19.6% [at 30.3 µM] | 
CO[C@]12C[C@@H](COC(=O)c3cncc(Br)c3)CN(C)[C@@H]1Cc1cn(C)c3cccc2c13 | 13.9% [at 30.3 µM] | 
COc1ccc(S(=O)(=O)N2C(=O)[C@@](c3ccccc3OC)(N3C[C@H](O)C[C@H]3C(=O)N(C)C)c3cc(Cl)ccc32)c(OC)c1 | 0.458% | 

SMILES | activity change, negative = cytotoxicity | Potency
O=C(NS(=O)(=O)/C=C/c1cccs1)c1ccc(F)cc1Br | 1.92% | 
O=C(O)CCCCCCCCCC(=O)O | 11.8% | 
CN1C(C(=O)Nc2ccccn2)=C(O)c2sccc2S1(=O)=O | -0.22% [at 30.3 µM] | 
NC(=O)CCCCC1CCSS1 (stereo not given) | -24.8% [at 30.3 µM] | 
CCCCCCCC#N |  | 32.4 µM (active)
Nc1ccc(C(=O)Nc2ccccc2N)cc1 | -12.7% [at 30.3 µM] | 
CCCCCCCCCCC=O | 3.33% | 
Nc1ccc([N+](=O)[O-])cc1O | 8.77% | 
CCCC(C)CC (stereo not given) | 0.196% | 
O=C(O)CCSSCCC(=O)O | 4.44% | 
CC(C)(C)CC(C)(C)c1ccc(OCCO)cc1 | -2.72% | 
CCc1cc(SCc2sc(-c3ccc(C(F)(F)F)cc3)nc2CN2CCN(c3ccc(OC)cc3)CC2)ccc1OCC(=O)O |  | 36.3 µM (active)
Cc1ccc(NC(=O)c2ccc(CN3CCN(C)CC3)cc2)cc1Nc1nccc(-c2cccnc2)n1 | -16% [at 30.3 µM] | 
COC(C(=O)O)c1ccccc1 (stereo not given) | -1.76% | 
Nc1nc2ccc([N+](=O)[O-])cc2s1 |  | 28.9 µM (active)
COc1cc(C)cc(O)c1 | 3.78% | 
CC1=CC(C)C(C=O)C(C)C1 (stereo not given) | 2.84% | 
COC(C)(C)OC | 6.61% | 
CCOC(=O)Nc1ccc2c(c1)N(C(=O)CCN1CCOCC1)c1ccccc1S2 | 1.94% [at 30.3 µM] | 
CCOC(=O)C1=C[C@]2(CC)CCCN3CCc4c(n1c1ccccc41)[C@@H]32 | 27.4% [at 30.3 µM] | 
